Bioassay records deposited in PubChem by The Scripps Research Institute Molecular Screening Center.
This is a sample that favours compounds with a hit; in the whole collection about 1.1% have one here.
GalR3 antag: blocks the human galanin receptor 3; inhibition, % at 3 µM; HEK293 GalR3-CNG cAMP membrane potential fluorescence; galR3 body fused to GalR1 C-terminus; 0.44% of 360,000 active; AID 651719; O60755;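 active = inhibition above the screen-wide average plus 3 SD, cut at about 13% in these data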;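 also: forskolin and galanin both at EC90 stimulate the cells; cAMP rise reported by CNG channel membrane potential dye signal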
NR2F2 inh: NR2F2 (human) inhibition, primary screen. AID 686940. P24468. 0.7% of 370,000 active. inhibition, % at 8.6 µM. HEK293T NGFI-A luciferase reporter, luminescence;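 active = inhibition above a per-plate cutoff, mean inhibition of test wells between control levels plus 3 SD, cut at about 38% in these data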;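 also: cells cotransfected with COUP-TFII expression vector driving the NGFI-A reporter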
NCOA3 inh: human NCOA3 inhibition | Q9Y6Q9 | AID 588352 | inhibition, % at 3.6 µM | 0.17% of 360,000 active | HEK293 GAL4-SRC3 luciferase reporter, luminescence;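 active = inhibition above a per-campaign cutoff, the mean of all compounds plus 3 SD, cut at about 60% in these data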;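 also: higher means less SRC3-driven luciferase light from the GAL4 reporter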
NCOA2 inhibitor: inhibits human steroid receptor coactivator 2; Q15596; HEK293 GAL4-SRC2 luciferase reporter, luminescence; inhibition, % at 9 µM; 0.17% of 370,000 active; AID 651957;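 active = inhibition above the mean inhibition of all tested compounds plus 3 SD, set per campaign, cut at about 52% in these data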
LRH-1 inv ag: NR5A2 inverse agonism in reporter assay; HEK293T StAR-luciferase reporter, LRH-1 transfected, 24 h; 0.13% of 360,000 active; O00482; inhibition, % at 3.6 µM; AID 602396;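 active = inhibition above the mean inhibition of all tested compounds plus 3 SD, cut at about 73% in these data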
Target sequence (O00482 whole entry, looked up): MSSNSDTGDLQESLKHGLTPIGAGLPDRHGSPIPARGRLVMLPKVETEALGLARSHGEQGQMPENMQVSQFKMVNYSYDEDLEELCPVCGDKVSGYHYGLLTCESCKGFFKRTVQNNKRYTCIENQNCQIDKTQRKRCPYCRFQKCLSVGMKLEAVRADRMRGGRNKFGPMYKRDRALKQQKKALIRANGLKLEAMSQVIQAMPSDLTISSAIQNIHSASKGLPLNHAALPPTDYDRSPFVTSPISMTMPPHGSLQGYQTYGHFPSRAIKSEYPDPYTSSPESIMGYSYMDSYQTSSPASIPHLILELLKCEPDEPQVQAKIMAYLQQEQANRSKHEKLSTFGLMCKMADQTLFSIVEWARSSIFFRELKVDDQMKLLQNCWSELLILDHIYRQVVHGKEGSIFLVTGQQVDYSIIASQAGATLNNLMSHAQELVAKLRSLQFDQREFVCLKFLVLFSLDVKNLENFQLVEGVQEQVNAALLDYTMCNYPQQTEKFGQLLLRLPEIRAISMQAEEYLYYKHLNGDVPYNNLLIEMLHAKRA
SRC1 inh: inhibits human SRC1 coactivator | HEK293 GAL4-SRC1 luciferase reporter, luminescence | Q15788 | inhibition, % at 3.6 µM | 0.12% of 360,000 active;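 active = inhibition above the campaign mean plus 3 SD, with each screening campaign given its own cutoff, cut at about 60% in these data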
GalR3 conf: GalR3 (human) antagonism, confirmation; inhibition, % at 3 µM; 59% of 1,600 active; shares compounds with GalR3 antag; HEK293 GalR3 CNG cAMP biosensor, membrane potential fluorescence; galR3 fused to GalR1 carboxy tail; challenged with forskolin and galanin at EC90;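 active = inhibition above the primary screen's cutoff, the mean inhibition of all screened compounds plus 3 SD, cut at about 13% in these data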
CNG parental: parental cell agonism counter-screen for GalR3 antagonists | HEK293-CNG parental cells, cAMP membrane potential fluorescence; normalised: DMSO wells 0%, forskolin wells 100% | activation, % at 3 µM | 10% of 1,600 active | AID 652268 | shares compounds with GalR3 antag; in the data active = activation above about 1.3%
Each line names hits and unclear results; the compound was inactive in the other large screens (follow-up assays come after a bar, where shown).

COc1ccc(Cc2nnc(N/N=C/c3ccc(Br)cc3)[nH]c2=O)cc1OC	none
CC1(C)CC(=O)C2=C(C1)NC1=C(C(=O)c3ccccc31)C2c1ccc(O)cc1 (stereo not drawn)	GalR3 antag 34 | GalR3 conf 60 | CNG parental inactive
O=C(CCc1ccccc1)N[C@H]1[C@@H](OC(=O)c2cccnc2)CCC[C@@]12C(=O)N(Cc1ccccc1)c1ccccc12	none (no result: GalR3 antag, NCOA3 inh, LRH-1 inv ag, SRC1 inh)
CN(Cc1ccccc1)C(=O)OCc1cn(Cc2ccccc2)nn1	none (no result: GalR3 antag, NCOA3 inh, LRH-1 inv ag, SRC1 inh)
COc1ccc(NC(=O)/C=C/c2cc(Br)ccc2OC)cc1	none
CCOC(=O)CCN(c1ccccc1)S(=O)(=O)c1ccc(-c2ccc(=O)[nH]n2)s1	GalR3 antag 33 | GalR3 conf 57 | CNG parental inactive
Cc1ccc(C(=O)c2cc([N+](=O)[O-])ccc2N2CC(C)OC(C)C2)cc1 (stereo not drawn)	none
CCCCOCCCNC(=O)C[C@H]1C[C@@]2(C(=O)OC)C(=C[C@H](C(C)(C)C)O[C@@H]2C)N(Cc2ccc(Cl)cc2Cl)C1=O	none (no result: GalR3 antag, NCOA3 inh, LRH-1 inv ag, SRC1 inh)
Cn1c(N)c(C(=O)COC(=O)CC(NC(=O)c2ccccc2Cl)c2ccccc2)c(=O)n(C)c1=O (stereo not drawn)	GalR3 antag 14 | GalR3 conf inactive | CNG parental inactive
COc1ccc(C2c3c(-c4cc(Cl)c(C)cc4O)n[nH]c3C(=O)N2Cc2cccnc2)cc1OC (stereo not drawn)	GalR3 antag 63.7 | GalR3 conf 66.8 | CNG parental inactive
O=C(OC1CCOC1=O)c1ccc(N2CCCC2)c([N+](=O)[O-])c1 (stereo not drawn)	GalR3 antag 20.2 | GalR3 conf inactive | CNG parental inactive
CCc1cn([C@H]2C[C@H](O)[C@@H](CO)O2)c(=O)[nH]c1=O	none
Cc1nc(NCc2ccc(S(N)(=O)=O)cc2)c2c(C)c(C)sc2n1	none
CC(=O)c1cccc(NC(=O)C2Cc3c(-c4cccc(C(N)=O)c4)ccnc3O2)c1 (stereo not drawn)	none
CCOc1ccc(NC(=S)NC(=O)c2c(Br)cnn2C)c([N+](=O)[O-])c1	none
O=C(NC1CCN(Cc2ccccc2)CC1)c1cccc(S(=O)(=O)Nc2ccc(Br)cc2)c1	none
Cn1c(C(=O)NN)cc2cc(Oc3ccccc3)ccc21	GalR3 antag 60.0 | GalR3 conf 43.8 | CNG parental inactive
COC(=O)c1cc2c(n1S(=O)(=O)c1ccc(C)cc1)C(=O)C(=O)c1[nH]cc(C(=O)OCc3ccccc3)c1-2	NCOA3 inh 87.6, SRC1 inh 87.2 (no result: GalR3 antag, NR2F2 inh, NCOA2 inhibitor)
Cc1ccc(CN2C(=O)CCC2C(=O)NCCCN2CCOCC2)cc1 (stereo not drawn)	none
COc1cccc2[nH]c3c(N4CCCC(C)C4)ncnc3c12 (stereo not drawn)	GalR3 antag 84 | GalR3 conf 94 | CNG parental inactive
CCCCNC(=O)C1(C(=O)c2ccc(OC)cc2)CC(c2ccccc2C(F)(F)F)=NO1 (stereo not drawn)	none (no result: GalR3 antag, NCOA3 inh, LRH-1 inv ag, SRC1 inh)
Cn1c2c(c(=O)n(C)c1=O)C(C(F)(F)F)(C(F)(F)F)N=C(c1ccc(Cl)cc1)N2	NCOA3 inh 76.6, LRH-1 inv ag 97.5, SRC1 inh 74.5 (no result: GalR3 antag, NR2F2 inh, NCOA2 inhibitor)
C#CCNC(=O)C[C@H]1C[C@@]2(C(=O)OC)C(=C[C@H](COCc3ccccc3)O[C@@H]2C)N(Cc2ccc(Cl)cc2Cl)C1=O	none (no result: GalR3 antag, NCOA3 inh, LRH-1 inv ag, SRC1 inh)
CC(C)CN1C(=O)C[C@@]2(C(=O)N(C)c3ccc(NS(=O)(=O)C4CC4)cc32)C1c1ccccc1 (stereo partly drawn)	none (no result: GalR3 antag, NCOA3 inh, LRH-1 inv ag, SRC1 inh)
Cc1ccc(NC(=O)c2ccccc2NS(=O)(=O)c2ccc(Cl)s2)cc1	GalR3 antag 16.7 | GalR3 conf 33.2 | CNG parental inactive
O=C(CN(CCc1ccccc1)S(=O)(=O)c1ccc(Cl)cc1)N/N=C/c1ccc2c(c1)OCO2	GalR3 antag 13.2 | GalR3 conf inactive | CNG parental 1.9
COc1ccc(N2C(=O)CN(Cc3cc(OC)c(OC)c(OC)c3)C2=S)cc1	GalR3 antag 13.5 | GalR3 conf inactive | CNG parental inactive
COc1cc(/C=N/NC(=O)C(=O)N2CCCCCC2)ccc1O	none
CN(C(=O)c1ccc(S(=O)(=O)c2cccc(Cl)c2)c([N+](=O)[O-])c1)C1CCCCC1	GalR3 antag 22 | GalR3 conf inactive | CNG parental inactive
CC(Sc1nc(N)c2c3c(sc2n1)CSC(C)(C)C3)C(=O)Nc1ccccc1 (stereo not drawn)	GalR3 antag 54 | GalR3 conf 45 | CNG parental inactive
NCCOc1ccc(C23CC4CC(CC(C4)C2)C3)cc1	GalR3 antag 27 | GalR3 conf 28 | CNG parental 14
COC(=O)c1cc(-c2cccc(OC(F)(F)F)c2)c(=O)n2c1CCC2	none (no result: GalR3 antag, NCOA3 inh, LRH-1 inv ag, SRC1 inh)
COc1cccc(-c2nnc3sc(-c4ccc(Br)o4)nn23)c1	none (no result: GalR3 antag, NCOA3 inh, LRH-1 inv ag, SRC1 inh)
C[C@H](NCCc1ccc(O)cc1)[C@H](O)c1ccc(O)cc1	GalR3 antag 38.8 | GalR3 conf 62.4 | CNG parental inactive
[O-][n+]1c2cc(C(F)(F)F)ccc2c2n1CCN=C2c1ccc(Cl)cc1	none (no result: GalR3 antag) | GalR3 conf inactive | CNG parental inactive
CCOC(=O)C1CCCN(C(=O)c2ccccc2[N+](=O)[O-])C1 (stereo not drawn)	GalR3 antag 54.7 | GalR3 conf inactive | CNG parental inactive
Cn1nccc1C(=O)Nn1cnnc1	none (no result: GalR3 antag) | GalR3 conf inactive | CNG parental inactive
CC(C)(C)N1Cc2nnn(CC3CCCCC3)c2-c2ccccc2S1(=O)=O	none (no result: GalR3 antag, NCOA3 inh, LRH-1 inv ag, SRC1 inh)
CCOC(=O)N1CCN(C(=O)CSCc2ccc(Br)cc2)CC1	none (no result: GalR3 antag) | GalR3 conf inactive | CNG parental inactive
Nc1ccc(C(=O)N/N=C/c2sc(N3CCOCC3)nc2-c2ccccc2)cc1	none
Cc1ccc(N2C(N)=C(C#N)C3(C(=O)N(C)c4ccccc43)C3=C2CC(C)(C)CC3=O)cc1Cl (stereo not drawn)	none
COc1cc(-c2[nH]nc3c2C(c2ccoc2)C(C#N)=C(N)O3)cc(OC)c1OC (stereo not drawn)	GalR3 antag 18.5 | GalR3 conf inactive | CNG parental inactive
O=C(c1ccccc1[N+](=O)[O-])N1CCCC(C(=O)N2CCCCCC2)C1 (stereo not drawn)	none
CCC(C)c1ccc(OCC(=O)Nc2ccc(CN3CCOCC3)cc2)cc1 (stereo not drawn)	GalR3 antag 18 | GalR3 conf inactive | CNG parental inactive
COc1ccc([C@H]2OC(=O)C[C@H]2C(=O)N2CCN(c3ccccc3Cl)CC2)cc1OC	none (no result: GalR3 antag, NCOA3 inh, LRH-1 inv ag, SRC1 inh)
Cc1ccccc1CNC(=O)c1cccc2c1C(=O)N(Cc1cccnc1)C2	none (no result: GalR3 antag, NCOA3 inh, LRH-1 inv ag, SRC1 inh)
O=S(=O)(c1ccccc1)c1ncc(C(F)(F)F)cc1Cl	GalR3 antag 15 | GalR3 conf 24 | CNG parental inactive
